Most compounds without a hit are left out; they make up all but 1.8% or so of the library.
F508del corr – correctors of CFTR F508del function in bronchial epithelial cells. CFBE cells, YFP halide quenching; stimulated with forskolin plus potentiator P3; % fluorescence drop versus neutral controls. activity (quench increase), % at 7.58 µM. 0.36% of 350,000 active;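 active = mean added fluorescence quench of at least 8% versus neutral control, with both replicates also reaching 8%; inconclusive = only one of the mean or replicate conditions met; inactive = mean below 8% and not both replicates reaching 8%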;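 also: cells transiently co-express mutant CFTR-F508del with the halide-sensitive YFP; corrector assay measuring rescue of mutant channel to the surface after 24 h compound exposure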
LGR2 antag – blocks bursicon-induced cAMP signaling via Drosophila LGR2 | inhibition, % at 9.99 µM | HEK293 LGR2, CRE-luciferase, bursicon-stimulated, 4 h | 0.35% of 380,000 active | AID 720647;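 active = drop in luminescence signal, shown as inhibition above about 50% in the replicate tests, limit read from the data, passing the limit was not always enough; inconclusive = probably only some replicates passing the limit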;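 also: agonist challenge used bursicon conditioned medium at about half maximal strength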
PAX8 reporter – lowers PAX8-driven luciferase in RMG-I cells | AID 652154 | RMG-I TPO-luciferase reporter, SteadyGlo, 24 h | 1.2% of 360,000 active | inhibition, % at 12.6 µM;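 active = mean replicate inhibition at least 60% with every replicate also reaching 60%; inconclusive = only one of the two criteria is met; inactive = mean below 60% and not all replicates reaching 60%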;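 also: luciferase light reporting Pax8 driven TPO promoter activity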
EWS-Fli block – blocks EWS/Fli oncoprotein-driven transcription | A673 NR0B1-luciferase reporter, viability-normalised | inhibition, % at 12.6 µM | 0.67% of 350,000 active;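 active = mean inhibition of at least 50% after viability correction, with every replicate also passing that limit; inconclusive = mean reaches 50% but only one of two replicates passes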;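 also: firefly luciferase signal divided by Alamar Blue viability fluorescence both relative to DMSO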
DNA binding – small molecule DNA binding by fluorescence polarization | shares compounds with EWS-Fli block | salmon sperm DNA acridine orange fluorescence polarization | AC35, µM (titrated, usually from 68 µM) | 2% of 640 active | AID 720586;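 active = fitted curve reaches a 35% signal fall AC35 below twice the sample's top valid tested dose, actives reach about 48 µM in these data; inactive = the rest, including activity in the rising direction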;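 also: lower polarization ratio signals compound binding to DNA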
Of the large screens only hits and unclear results are named; the others gave an inactive call (follow-up assays come after a bar, where shown).

CC(=NCc1ccco1)c1c(O)n(-c2ccc(C)cc2)c(=O)[nH]c1=O	none
CC(=O)OC1CC(OC2C(O)CC(OC3C(O)CC(OC4CCC5(C)C(CCC6C5CC(O)C5(C)C(C7=CC(=O)OC7)CCC65O)C4)OC3C)OC2C)OC(C)C1OC1OC(CO)C(O)C(O)C1O (stereo not given)	LGR2 antag 87.9, PAX8 reporter 111.1, EWS-Fli block 65.0 | DNA binding inactive
COC1C(O)C(C)OC(OC2CCC3(C)C(CCC4C3C(O)CC3(C)C(C5=CC(=O)OC5)CCC43O)C2)C1O (stereo not given)	LGR2 antag 89.7, PAX8 reporter 108.2, EWS-Fli block 51.2 | DNA binding inactive
CCOC(=O)[C@]12Cc3ccccc3[C@H]1N(C(C)C)C(=O)c1ccccc12	LGR2 antag inconclusive
COC(=O)C1=C(c2ccc(OC(F)(F)F)cc2)C[C@@H]2CC[C@H]1N2C(=O)NCCOc1ccccc1Cl	none
CNC(=O)Nc1ccc(C(=O)N/N=C\C23CC[C@@H](O)CC2(O)CC[C@@H]2[C@@H]3CCC3(C)C(C4=CC(=O)OC4)CCC23O)cc1 (stereo not given in full)	none
O=C(c1ccco1)N1Cc2ccccc2-n2nncc2C1	none
CCNC(=O)[C@H]1O[C@@H](n2cnc3c(N)ncnc32)[C@H](O)[C@@H]1O	none
CC12CC[C@H]3[C@@H](CCC4(O)C[C@H](O)CCC34/C=N/NC(=O)c3ccccc3[N+](=O)[O-])C1(O)CCC2C1=CC(=O)OC1 (stereo not given in full)	none
C[C@]12CC[C@H](O)C[C@H]1CC[C@@H]1[C@@H]2C[C@@H](O)[C@]2(C)[C@@H](C3=CC(=O)OC3)CC[C@]12O	LGR2 antag 80.1, PAX8 reporter 103.7, EWS-Fli block 81.0 | DNA binding inactive
OCC1OC(n2cnc3cc(Cl)c(Cl)cc32)C(O)C1O (stereo not given)	none
COC(=O)C1=C(c2ccc(F)cc2OCc2ccccc2)C[C@@H]2CC[C@H]1N2C(=O)N1CCOCC1	none
NC(=Nc1ccccc1)NN=Cc1c[nH]c2ccccc12	none
CCOC(=O)[C@]12Cc3ccc(C)cc3[C@H]1N(C1CCCCC1)C(=O)c1ccccc12	LGR2 antag 52.9, PAX8 reporter 81.5, EWS-Fli block 59.1 | DNA binding inactive
COc1ccc2c(c1OC)CN1CCc3cc4c(cc3C1C2)OCO4 (stereo not given)	none
CN1CCN(c2ccc3c(c2)S(=O)(=O)c2ccccc2C3=O)CC1	none
NC(=O)c1c(Br)n(C2OC(CO)C(O)C2O)c2ncnc(N)c12 (stereo not given)	PAX8 reporter 85.5
CC(C)C[C@H]1COc2cc(N3CCN(C)CC3)ccc2S(=O)(=O)N1	none
C[C@]12CCC3C(CC[C@H]4C[C@@H](O)CC[C@]34C)[C@H]1C=CC2=O (stereo not given in full)	none
C[C@@H]1O[C@@H](O[C@H]2C[C@@H](O)[C@]3(CO)[C@@H]4C(CC[C@]3(O)C2)[C@@]2(O)CC[C@H](C3COC(=O)C3)[C@@]2(C)C[C@H]4O)[C@H](O)[C@H](O)[C@H]1O (stereo not given in full)	LGR2 antag 73.1, PAX8 reporter 85.9, EWS-Fli block 71.7 | DNA binding inactive
Cn1cccc1/C=C1\C(=O)NC(=O)N(Cc2ccco2)C1=O	none (no result: F508del corr, EWS-Fli block)
O=C(Nc1ccc(OC(=O)N2CCCCC2)cc1)N1CCOCC1	EWS-Fli block 75.8 | DNA binding inactive
C=C1C(=O)OC2C1CCC(C)C1(O)C=CC(=O)C21C (stereo not given)	EWS-Fli block 62.1 (no result: PAX8 reporter) | DNA binding inactive
CC12CCC(O)CC1CCC1C2CCC2(C)C(C3=CC(=O)OC3)CCC12O (stereo not given)	LGR2 antag 86.5, PAX8 reporter 105.8, EWS-Fli block 66.5 | DNA binding inactive
C[C@]12CC[C@H](O)C[C@H]1CC[C@@H]1[C@@H]2CC[C@]2(C)[C@@H](C3=CC(=O)OC3)CC[C@]12O	LGR2 antag 83.7, PAX8 reporter 112.9, EWS-Fli block 67.3 | DNA binding inactive
N#Cc1c(Br)n(C2OC(CO)C(O)C2O)c2ncnc(N)c12 (stereo not given)	PAX8 reporter 81.9
O=C1NC(=O)N(Cc2ccccc2)C(=O)/C1=C\C=C\c1ccco1	EWS-Fli block 65.0 (no result: F508del corr) | DNA binding inactive
COC1C(O)C(C)OC(OC2C(Oc3cccc4c(O)c5c(=O)oc6ccc(C)c7c(=O)oc(c34)c5c67)OC(C)C(O)C2O)C1O (stereo not given)	EWS-Fli block 68.8 (no result: PAX8 reporter) | DNA binding inactive
O=C1NC(=O)N(Cc2ccco2)C(=O)/C1=C/C=C/c1ccco1	EWS-Fli block 60.6 | DNA binding inactive
O=[N+]([O-])c1ccc(-c2ccccc2)c([As](=O)(O)O)c1	none
c1ccc(-c2nc3ccccc3nc2-c2ccc(CN3CCC(n4nnc5ccccc54)CC3)cc2)cc1	none
CC(C)c1oc(=O)cc2c1[C@@H](O)[C@H]1OC(=O)[C@@]3(C)CC[C@@H](O)[C@@]2(C)C13 (stereo not given in full)	LGR2 antag 67.0, EWS-Fli block 62.4 | DNA binding inactive
c1cncc(CNC2CCCCC2)c1	none
COc1cccc(-c2ccc3c(c2)C2c4cnnn4-c4ccccc4C(=O)N2CC3)c1 (stereo not given)	EWS-Fli block 58.9
COC(=O)[C@H]1[C@H](CO)[C@H]2Cn3c(ccc(-c4cccnc4)c3=O)[C@@H]1N2S(=O)(=O)c1ccccc1C	none (no result: F508del corr)
COC(=O)C1=C(C)NC(=S)NC1c1ccc(N(CCCl)CCCl)cc1Cl (stereo not given)	none
